Compound activity (PubChem)
Rows were chosen to be rich in hits. Some 2.9% of all compounds tested hit in one or more screens of this group.
MEKK2wt PB1 HTS: raises or lowers MEK5 binding to wildtype human MEKK2 PB1 domain | 290,000 compounds, 1.1% hits | bead flow cytometry, Alexa488-MEK5 binding to MEKK2 WT; actives lie on both sides | binding response (% of control), % at 10 µM | Q9Y2U5 | AID 1531; in the data active = binding response below about 67% or above about 130%
MEKK3 PB1 HTS: raises or lowers MEK5 binding to the human MEKK3 PB1 domain; Q99759; bead-based flow cytometry, Alexa488-MEK5 binding to MEKK3; actives lie on both sides; 0 = blocked by unlabeled MEK5, 100 = vehicle; binding response (% of control), % at 10 µM; 290,000 compounds, 1.4% hits;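 active = binding response more than 3 SD above or below the average of its plate-row segment, actives on both sides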;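 also: Alexa488 bead fluorescence after subtracting the streptavidin-only scavenger bead signal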
Target sequence (Q99759 whole entry, looked up, the tested form may be a part): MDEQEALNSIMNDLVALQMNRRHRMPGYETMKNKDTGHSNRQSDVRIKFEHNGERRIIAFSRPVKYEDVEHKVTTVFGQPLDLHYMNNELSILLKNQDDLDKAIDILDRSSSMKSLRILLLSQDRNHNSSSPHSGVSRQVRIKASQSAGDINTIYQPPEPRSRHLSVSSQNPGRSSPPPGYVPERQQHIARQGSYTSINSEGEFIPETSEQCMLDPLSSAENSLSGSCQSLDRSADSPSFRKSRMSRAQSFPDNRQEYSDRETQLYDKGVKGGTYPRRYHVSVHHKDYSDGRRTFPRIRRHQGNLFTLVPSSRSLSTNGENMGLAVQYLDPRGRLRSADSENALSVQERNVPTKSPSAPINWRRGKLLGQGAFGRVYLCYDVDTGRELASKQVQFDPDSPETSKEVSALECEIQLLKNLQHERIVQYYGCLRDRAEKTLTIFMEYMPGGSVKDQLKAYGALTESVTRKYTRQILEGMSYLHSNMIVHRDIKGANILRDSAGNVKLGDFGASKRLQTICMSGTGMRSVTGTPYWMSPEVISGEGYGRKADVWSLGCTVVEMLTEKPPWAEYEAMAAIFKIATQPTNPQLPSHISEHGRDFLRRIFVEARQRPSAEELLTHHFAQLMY
dFosB activator: mouse delta FosB homodimer activation. P13346. purified delta FosB, TAMRA-CDK5 oligo fluorescence polarization; percent of positive-control signal above neutral wells. activation, % at 25 µM. 340,000 compounds, 0.99% hits;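 active = mean activation above about 17%, with every replicate also reaching it, limit read from the data, passing the limit was not always enough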
DNA FID counter: displaces DNA intercalator in HCV helicase counter-screen; DNA fluorescent intercalator displacement, fluorescence; inhibition, % at 7.9 µM; 290,000 compounds, 0.17% hits; in the data active = inhibition above about 37%;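 also: 0% = vehicle and 100% = reference compound; higher means more ethidium bromide displaced from hairpin DNA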
MEKK2mut PB1 HTS: signal of MEK5 binding to mutant human MEKK2 PB1 domain; percent response, % at 10 µM; 290,000 compounds, 0.35% hits; bead flow cytometry, Alexa488-MEK5 binding to MEKK2 mutant; AID 1530; in the data active = percent response above about 24%, passing the limit was not always enough
MEKK2wt confirm: raises or lowers MEK5 binding to wildtype human MEKK2, retest; shares compounds with MEKK3 PB1 HTS; bead flow cytometry, Alexa488-MEK5 binding to MEKK2 WT; actives lie on both sides; binding response (% of control), % at 10 µM; 5,900 compounds, 2.4% hits; in the data active = binding response below about 16% or above about 210%; inactive = in between
MEKK2mut-MEK5: signal of MEK5 binding to mutant human MEKK2, retest. shares compounds with MEKK3 PB1 HTS. bead flow cytometry, Alexa488-MEK5 binding to MEKK2 mutant. percent response, % at 10 µM. 5,900 compounds, 2% hits. AID 1893; in the data active = percent response mostly above about 71%, no sharp cut-off; inactive = mostly below about 38%;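 also: higher means compound restores mutant binding toward wildtype level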
MEKK3-MEK5 inh: MEKK3-MEK5 PB1 inhibition, single concentration confirmation; shares compounds with MEKK3 PB1 HTS; bead flow cytometry, Alexa488-MEK5 binding to MEKK3; stronger effect = lower value; binding response (% of control), % at 10 µM; 5,900 compounds, 1.8% hits; AID 1894;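 active = binding response below 72% of control, or above a set upper limit, though filed actives all read lower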;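 also: 100% = DMSO only wells and 0% = binding blocked by excess unlabeled MEK5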
* = called active by the depositor; . = not tested or not shown; [ ] = dose if it differs, or a comment.

SMILES	MEKK2wt PB1 HTS	MEKK3 PB1 HTS	dFosB activator	DNA FID counter	MEKK2mut PB1 HTS	MEKK2wt confirm	MEKK2mut-MEK5	MEKK3-MEK5 inh
C#CCOCCOCCOCCNc1nc(N2CCN(C(=O)[C@H](CCC(=O)O)n3cc(C(N)Cc4ccc(O)cc4)nn3)CC2)nc(N2CCN(C(=O)[C@H](Cc3ccc(O)cc3)n3cc(C(N)[C@H](C)CC)nn3)CC2)n1 (some centres not stated)	76	85	.	.	2	.	.	.
CN(CCCN1CCCCC1)C(=O)c1cc(COc2ccc(F)cc2F)on1	109	100	0	8	5	.	.	.
Cc1ccc(N2CCN(C3=NC(=O)/C(=C\c4cn[nH]c4-c4ccccc4)S3)CC2)cc1	103	135*	-4	-5	0	98	-1	98
C#CCn1cc(C=C2C(=O)c3ccccc3C2=O)c2ccccc21	80	36*[inhibitor]	-6	-3	-1	91	-4	101
COc1ccc(C2/C=C\CN(C(=O)C3CCCC3)[C@H](Cc3ccccc3)C(=O)N2Cc2ccc(F)cc2)cc1 (some centres not stated)	151*	133*	-1	.	1	101	-6	100
O=C(CN1C(=O)NC2(CCCCC2)C1=O)N1CCN(c2ncccn2)CC1	.	.	2	.	.	.	.	.
CCCC1=C(C(=O)OCC)C(c2ccc(OC)c(C)c2OC)C(C#N)=C(N)O1 (configuration not stated)	94	99	-6	-32	-1	.	.	.
CC(CCc1ccccc1)NC(=O)C(=O)NCCc1ccccc1 (configuration not stated)	98	97	-1	-5	0	.	.	.
CN(C)CCCNc1ccc(-c2cc(Nc3cccc(Cl)c3)ncn2)cn1	159*	93	39*	.	15	137	14	106
O=S(=O)(NC(=S)NC1CCCCC1)c1ccccc1	6.0*[inhibitor]	4.0*[inhibitor]	6	-5	-23	99	-2	100
Cc1cc(=O)[nH]c(SCC(=O)Nc2nnc(CC(C)C)s2)n1	100	102	-3	1	2	.	.	.
O=C(N/N=C/c1ccncc1)/C(=C/c1ccccc1)NC(=O)c1ccccc1	107	103	-6	-1	8	.	.	.
COc1ccc(NC(=O)CSCC(=O)N2c3ccccc3CCc3ccccc32)cc1	100	148*	-6	-34	-1	101	-1	99
Cc1ccc(C)n1-c1ccc(-c2ccn[nH]2)cc1	.	15*[inhibitor]	-10	-9	190*	101	-2	102
Cc1ccc(C(c2nnnn2C2CCCC2)N2c3ccccc3CC2C)cc1 (configuration not stated)	95	101	-5	-22	-2	.	.	.
O=C(CCc1nc(-c2ccccc2)no1)NCc1cccnc1	100	100	-2	-1	4	.	.	.
C#CCn1c(=O)cc(C)c2ccccc21	103	103	0	-2	1	.	.	.
COc1ccc(CCNC(=O)c2c(-c3ccccc3Cl)noc2C)cc1	101	102	1	-13	0	.	.	.
Cc1csc(Sc2nc3c(c(=O)[nH]c(=O)n3C)n2CCCc2ccccc2)n1	1.0*[inhibitor]	2.0*[inhibitor]	-4	-5	-21	91	-10	93
Cn1cccc1C(=O)OCC(=O)Nc1ccc2c(c1)OCCO2	.	.	-1	.	.	.	.	.
O=C(CSc1ccc2nnc(-c3ccccn3)n2n1)Nc1ccccc1F	100	101	-5	-8	-4	.	.	.
O=C(CN1CCN(c2ccccc2Cl)CC1)NC1CCCc2ccccc21 (configuration not stated)	106	129*	-10	-18	1	102	-9	96
c1ccc(N2CCN(c3nc4ccccc4[nH]3)CC2)nc1	84	74*[inhibitor]	-3	4	-4	94	-6	93
Cc1nn(CC(=O)O)c(C)c1[N+](=O)[O-]	99	101	-5	-2	-10	.	.	.
CC1(C)CC(=O)c2cc(OCC(=O)NCCCN3CCN(c4ccc(F)cc4)CC3)ccc2O1	144*	109	-4	8	20	122	11	101
SMILES	MEKK2wt PB1 HTS	MEKK3 PB1 HTS	dFosB activator	DNA FID counter	MEKK2mut PB1 HTS	MEKK2wt confirm	MEKK2mut-MEK5	MEKK3-MEK5 inh
CC(C)C1NCCc2c1sc1ccccc21 (configuration not stated)	.	.	-6	.	.	.	.	.
CCOc1cc(C(=S)N2CCCCC2)ccc1OCC(=O)NCc1ccccc1	87	75*[inhibitor]	-9	-31	-8	107	7	106
N#Cc1ccc(Cn2c(=O)c(C#N)c3n(c2=O)CCC3)cc1	0.0*[inhibitor]	0.0*[inhibitor]	-3	0	-21	106	6	104
CCOC(=O)Cc1c(C)nc2c(-c3ccc(Cl)cc3)c(C)nn2c1C	.	0.0*[inhibitor]	1	11	-34	90	-10	89
O=C(CSc1nnc(-c2cccnc2)s1)Nc1cccc(C(=O)O)c1	111	158*	-1	0	0	98	-4	98
CN1CCN(C2=Cc3ccccc3Sc3cc(F)ccc32)CC1	136*	97	-6	16	11	149	37	113
C=CCNC(=O)CN(c1ccc(OC)cc1OC)S(C)(=O)=O	123	127*	2	-1	7	98	-2	100
Cc1cc(C)cc(NC(=O)COC(=O)c2ccc3c(c2)OCCO3)c1	.	.	0	.	.	.	.	.
Fc1ccc(N2CCN(Cc3nnc(-c4ccccc4)o3)CC2)cc1	106	135*	-7	-17	0	102	-6	101
CS(=O)(=O)N1N=C(c2ccc(Br)cc2)CC1c1ccc2c(c1)OCO2 (configuration not stated)	14*	94	4	-3	83*	103	-2	96
O=C(Cc1cccc2ccccc12)N/N=C/c1ccc(F)cc1	113	122*	-4	-9	6	95	2	96
O=C1NC(c2cccc(Br)c2)=N/C1=C\c1ccco1	100	123	1	-3	-1	.	.	.
CC(C)CN(C(=O)c1ccc(S(=O)(=O)N2CCCC2)cc1)C1CCS(=O)(=O)C1 (configuration not stated)	.	.	-1	.	.	.	.	.
